In PubChem BioAssay (NCATS):
Several values for one entry are separate records, joined by “and”; a condition that tells them apart may be missing. Equal values may be shown once. Inconclusive results are not listed. A number with no mark means an inactive call. Activity calls are given as the source filed them. Calls come from the whole dose curve; as a rule, active = well fitted activation curve with a large enough effect; inconclusive = small, poorly fitted or top-dose-only effect; inactive = no such curve, though single readings can be large or run the other way. Non-standard residues stand in square brackets, D forms with d. Residues, ends and D or L forms follow the SMILES beside them. pGlu = O=C1CC[C@@H](C(=O)O)N1

Biological target: Cellular tumor antigen p53 (Homo sapiens) (UniProt P04637)
Sequence (P04637 whole entry, looked up): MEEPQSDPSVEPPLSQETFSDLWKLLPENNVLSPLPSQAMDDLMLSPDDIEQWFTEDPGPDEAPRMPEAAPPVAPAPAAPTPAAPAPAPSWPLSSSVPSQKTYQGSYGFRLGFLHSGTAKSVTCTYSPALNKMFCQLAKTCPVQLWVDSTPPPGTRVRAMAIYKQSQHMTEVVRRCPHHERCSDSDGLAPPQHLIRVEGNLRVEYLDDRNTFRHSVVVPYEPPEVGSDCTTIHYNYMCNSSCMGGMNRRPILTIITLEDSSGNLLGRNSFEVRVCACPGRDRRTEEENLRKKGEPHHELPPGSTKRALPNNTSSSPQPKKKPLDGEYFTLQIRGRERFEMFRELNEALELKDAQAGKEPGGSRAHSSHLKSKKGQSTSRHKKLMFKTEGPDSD
Assay: Primary qHTS for small molecule compounds that upregulate eGFP-tagged delta133p53alpha (in N-terminal) cells. (AID 2060322); note: nearly all actives have a fitted effect of over 75% in size;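 for activation: cells pre-induced with doxycycline then dosed without doxycycline; series mostly up to about 56 µM; 0% = DMSO vehicle and 100% = reference activator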
Settings: NCI-H358 eGFP-delta133p53alpha fluorescence, 24 h; activation: stronger effect = higher value
Outline: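 NCI-H358 cells pre-induced 24 h with 10 ng/ml doxycycline for eGFP-delta133p53alpha, plated dox-free and exposed 24 h at 37C to titrated compounds. Fixed, Hoechst-stained; gated GFP peak intensity by laser scanning cytometry, normalized to DMSO (0%) and 57.5 uM 5-azacytidine (100%).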
Potency is the fitted concentration of half-maximal effect.

SMILES	activation	Potency
CC(=O)O[C@]1(C(C)=O)CC[C@@H]2[C@@H]3C[C@H](C)C4=CC(=O)CC[C@]4(C)[C@H]3CC[C@@]21C	17.1%	
CNCC[C@@H](Oc1ccccc1C)c1ccccc1	-17.6%	
CC(=O)Nc1ccc(OCC(O)CNC(C)C)cc1 (stereo not drawn)	-14.2%	
CC(=O)Nc1ccc(/C=N/NC(N)=S)cc1	-14.2%	
O=C(CCCl)NCCc1ccccc1	-4.18%	
Nc1ccc(C(=O)NCC(=O)O)cc1	-8.47%	
O=C(O)C1CCC1	-6.69%	
COc1ccc(C=CC(=O)Nc2ccccc2C(=O)O)cc1OC	5.12%	
CCC(=O)O[C@H]1[C@H](O[C@@H]2[C@@H](C)[C@H](O[C@H]3C[C@@](C)(OC)[C@@H](O)[C@H](C)O3)[C@@H](C)C(=O)O[C@H](CC)[C@@](C)(O)[C@H](O)[C@@H](C)C(=O)[C@H](C)C[C@@]2(C)O)O[C@H](C)C[C@@H]1N(C)C	0.837%	
Cc1ccc2c(Br)cc(Br)c(O)c2n1	-18.4%	
COc1cc(N2CCN(C)CC2)ccc1Nc1nc(N)c(C(=O)c2c(Cl)cccc2Cl)s1	-2.41%	
COc1cc(C(=O)NCc2ccc(OCCN(C)C)cc2)cc(OC)c1OC	1.67%	
CCCCCCCCCCCCOCCOCCOCCOCCOCCOCCOCCOCCOCCO	6.21%	
NC(=O)c1cccc2[nH]c(-c3ccc([C@@H]4CCCN4)cc3F)nc12	-16.8%	
Cc1cc(CC(=O)O)c(C)n1-c1ccc(Cl)cc1	5.86%	
Cc1ccc(C(=O)NCCCCCC(=O)Nc2ccccc2N)cc1	11.2%	
NCc1ccccc1Sc1ccccc1CO	15.3%	
CCC(C)(CN(C)C)OC(=O)c1ccccc1 (stereo not drawn)	-10.9%	
CCNC(=O)[C@@H]1CCCN1C(=O)[C@H](CCCN=C(N)N)NC(=O)[C@H](CC(C)C)NC(=O)CNC(=O)[C@H](Cc1ccc(O)cc1)NC(=O)[C@H](CO)NC(=O)[C@H](Cc1c[nH]c2ccccc12)NC(=O)[C@H](Cc1cnc[nH]1)NC(=O)[C@@H]1CCC(=O)N1 ([pGlu]HWSYGLRP-NHEt)	5.86%	
CN1Cc2cc(C(=O)N3CCC(C4CCNCC4)CC3)ccc2NC(CC(=O)O)C1=O (stereo not drawn)	-16.7%	
O=C(OCC1(COC(=O)c2cccnc2)CCCC(COC(=O)c2cccnc2)(COC(=O)c2cccnc2)C1O)c1cccnc1	-11.7%	
Cc1nc2n(c(=O)c1CCN1CCC(c3noc4cc(F)ccc34)CC1)CCCC2	2.45% and 8.37%	

SMILES	activation	Potency
C=C1CCC2[C@](C)(CO)C(O)CC[C@]2(C)C1CC=C1C(=O)OCC1O (stereo partly drawn)	-28.9%	
CCCCC(CC)CNC(=O)CC(C)OC(=O)CCC(=O)O (stereo not drawn)	11.7%	
O=S(=O)(N=Cc1c(O)ccc2ccccc12)c1cccs1	11.3%	
COc1ccc(-c2oc3c(CC=C(C)C)c(OC4O[C@H](CO)[C@@H](O)[C@H](O)[C@@H]4O)cc(O)c3c(=O)c2OC2O[C@@H](C)[C@H](O)[C@@H](O)[C@@H]2O)cc1 (stereo partly drawn)	-27.6%	
N[C@@H](Cc1cc(I)c(Oc2ccc(O)c(I)c2)c(I)c1)C(=O)O	-7.64%	
O=C1C(CCS(=O)c2ccccc2)C(=O)N(c2ccccc2)N1c1ccccc1 (stereo not drawn)	15.1%	
CC1(C)OC2=C(C(=O)c3ccccc3C2=O)[C@H](NCc2ccccc2)[C@H]1O		24.3 µM (active)
COc1ccc(-c2cc(=S)ss2)cc1	-4.18%	
C[C@]12CCC(=O)C=C1[C@@H]1CC1[C@H]1[C@H]3[C@@H]4C[C@H]4[C@@]4(CCC(=O)O4)[C@@]3(C)CC[C@H]12 (stereo partly drawn)	8.34%	
CCCCOc1ccc(C(=O)CCN2CCCCC2)cc1	10.9%	
COc1ccc(S(=O)(=O)ON=C2C=C(C)C(=O)C(C)=C2)cc1		34.3 µM (active)
CC(=O)OCC(=O)[C@@]1(O)CCC2C3CCC4=CC(=O)CC[C@]4(C)C3[C@@H](O)C[C@@]21C (stereo partly drawn)	25.1%	
CCCc1c2oc(C(=O)O)cc(=O)c2cc2c(=O)cc(C(=O)O)n(CC)c12	-10%	
CCCCCCCCCCCCCCCCCC(=O)O	24.3%	
CC1(C)OC(=O)Nc2ccc(Br)cc21	3.95%	
O=C(C1CCCCC1)N1CC(=O)N2CCCc3ccccc3C2C1 (stereo not drawn)	4.18%	
Fc1ccc(C(c2ccc(F)cc2)N2CCNCC2)cc1	-8.47%	
Cc1cccc(C)c1NC(=O)CN1CCCCCC1	6.69%	
N#Cc1cc(NC(=O)C(=O)O)c(Cl)c(NC(=O)C(=O)O)c1	0.565%	
CC(C)c1cc2c(c(O)c1O)[C@@]13CCCC(C)(C)[C@@H]1[C@H](OC3=O)C2=O	0%	
CC1(C)CCC[C@@]2(C)[C@@H]1CC[C@@]1(C)OC(=O)C[C@H]21	-11.9%	
